CHRM1 PAM: human M1 muscarinic receptor positive allosteric modulators, primary screen, CHO-K1 cells, Fluo-8 calcium fluorescence, 1536-well; 360,000 tested, 0.088% active; activation, % at 3 µM; CHO-K1 hM1, ACh EC20; 0% = ACh EC20, 100% = maximal ACh; in the data active = activation above about 19%, passing the limit was not always enough
Target sequence (P11229 whole entry, looked up): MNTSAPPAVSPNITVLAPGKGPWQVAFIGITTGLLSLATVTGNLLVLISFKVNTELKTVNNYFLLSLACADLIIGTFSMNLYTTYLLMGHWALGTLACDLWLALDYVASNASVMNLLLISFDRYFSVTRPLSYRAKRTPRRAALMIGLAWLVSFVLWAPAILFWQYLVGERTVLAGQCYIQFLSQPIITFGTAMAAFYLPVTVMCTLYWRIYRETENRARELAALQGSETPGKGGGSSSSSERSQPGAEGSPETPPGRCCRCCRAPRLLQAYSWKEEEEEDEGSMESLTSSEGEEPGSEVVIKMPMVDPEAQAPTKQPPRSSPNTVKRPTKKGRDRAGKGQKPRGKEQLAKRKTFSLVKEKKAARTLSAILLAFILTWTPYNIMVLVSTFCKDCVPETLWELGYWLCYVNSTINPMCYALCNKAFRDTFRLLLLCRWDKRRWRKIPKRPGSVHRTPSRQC
CHRM1 antagonist: human M1 muscarinic receptor antagonists, primary screen, CHO-K1 cells, Fluo-8 calcium fluorescence, 1536-well. CHO-K1 hM1, ACh EC80 antagonist. inhibition, % at 3 µM. 360,000 tested, 1.3% active;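 active = percent inhibition above its own plate's cutoff, namely the mean of that plate's compound wells plus 3 SD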;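 note: peak over basal fluorescence ratio during 140 s after agonist addition; 0% = ACh EC80 plus DMSO and 100% = DMSO alone without agonist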
M1 ag: human M1 muscarinic receptor agonists, primary screen, Fluo-8 calcium fluorescence, CHO-K1 cells, HTS. 360,000 tested, 0.33% active. CHO-K1 hM1, agonist mode; 0% DMSO, 100% acetylcholine EC100. activation, % at 3 µM. AID 588814, 2011. Muscarinic acetylcholine receptor M1 (Homo sapiens), P11229;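 active = activation above the run's mean compound activation plus 3 SD, cut at about 16% in these data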;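 note: peak over basal fluorescence ratio within a 140 s kinetic read after compound addition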
CHO-K1 Ca PAM: nonselective calcium activators in parental CHO-K1 cells, primary screen, counter-screen for M1 PAM project, cell-based, Fluo-8 calcium fluorescence, full deck, 1536-well | 360,000 tested, 0.02% active | activation, % at 3 µM | ATP EC20; 0% at ATP EC20, 100% at ATP max;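 active = activation above the run cutoff, the mean activation of all test compounds plus 3 SD, cut at about 40% in these data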;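 note: peak over basal fluorescence ratio in a 140 s read after ATP addition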
CHO-K1 Ca ag: counter-screen for M1 agonists: effect in parental CHO-K1 cells; activation, % at 3 µM; 360,000 tested, 0.48% active; Fluo-8 calcium fluorescence; scaled to maximal ATP response, vehicle zero; AID 602248, 2012; in the data active = activation above about 15%;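 note: untransfected CHO-K1 host cells lacking M1 receptor as counterscreen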
CHO-K1 Ca antag: M1 antagonist counterscreen hit in parental CHO-K1 cells. ATP-induced calcium, Fluo-8 fluorescence. inhibition, % at 3 µM. 360,000 tested, 0.6% active. AID 602250;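 active = inhibition above a per-plate cutoff, the plate's mean sample inhibition plus 3 SD, cut at about 24% in these data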;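 note: 0% = DMSO plus EC80 ATP and 100% = DMSO alone without ATP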
* marks the source's active call; other numbers are inactive results. Only some compounds are listed: those with a hit (about 2.4% of all), similar ones and a draw of the others.

SMILES	CHRM1 PAM	CHRM1 antagonist	M1 ag	CHO-K1 Ca PAM	CHO-K1 Ca ag	CHO-K1 Ca antag
O=c1c2ccccc2nc(/C=C/c2ccc(O)cc2)n1-c1cccc(O)c1	-2	6	-2	13	4	9
C[N+](C)(C)CCOC(=O)CBr	7	-34	20*	18	1	-9
COc1cc(CN2CCCC(C(=O)c3sccc3C)C2)cc(OC)c1O (configuration not stated)	4	1	-4	6	0	-10
COc1c(C)cc(C(=O)C2CCCN(C3CCOCC3)C2)cc1C (configuration not stated)	-17	55*	-4	11	1	-13
O=C(c1ccc(Cl)cc1)C1CCCN(Cc2cccc3cccnc23)C1 (configuration not stated)	-24	58*	-4	16	9	-18
COc1ccc(C(=O)C2CCCN(Cc3cnc(C)s3)C2)cc1OC (configuration not stated)	-10	5	-10	0	0	5
O=C(c1ccc(Cl)cc1)C1CCCN(Cc2cccc3ncccc23)C1 (configuration not stated)	-24	51*	-3	5	9	8
CCOC(=O)C1CCCN(c2ccc([N+](=O)[O-])c3nonc23)C1 (configuration not stated)	-27	70*	298*	-25	157*	51*
CCn1ccnc1CN1CCCC(C(=O)c2ccc(SC)cc2)C1 (configuration not stated)	-26	77*	-9	-9	2	15
O=C(c1ccc(C(F)(F)F)cc1)C1CCCN(Cc2ccncc2)C1 (configuration not stated)	-20	24	-5	4	10	6
O=C(c1cccc(C(F)(F)F)c1)C1CCCN(Cc2ccccc2O)C1 (configuration not stated)	-7	23	-6	7	1	-11
O=C(c1cccs1)C1CN2CCC1CC2 (configuration not stated)	-19	38*	-5	7	0	-3
COc1cccc(CNC2CN3CCC2CC3)c1OC (configuration not stated)	-35	73*	-12	18	1	-26
O=C(c1cccs1)N1CCC(C(=O)O)(c2ccccc2)CC1	9	-15	-2	34	1	-25
CC1CN(c2ccccn2)C(C)CN1C(=O)C(O)(c1ccccc1)c1ccccc1 (configuration not stated)	-20	25	-9	26	-1	-28
COc1ccc(CN2CCCC(C(=O)c3ccc(Cl)cc3)C2)c(O)c1 (configuration not stated)	-5	-1	-7	3	1	-1
O=c1c2ccccc2nc(/C=C/c2ccc3c(c2)OCO3)n1-c1cccc(O)c1	-8	15	-2	-14	0	26*
O=C(c1ccc(Cl)cc1)C1CCCN(Cc2ccc3nonc3c2)C1 (configuration not stated)	-22	43*	-6	-10	0	5
Cc1ncc(CN2CCCC(C(=O)c3ccc(C(C)(C)C)cc3)C2)s1 (configuration not stated)	-30	87*	-10	1	7	-5
COc1cccc(C(=O)C2CCCN(Cc3ccc4nsnc4c3)C2)c1 (configuration not stated)	-22	34*	-7	15	0	-19
COc1ccc(C(=O)C2CCCN(Cc3ccon3)C2)cc1OC (configuration not stated)	6	3	-12	13	0	-1
CCOc1ccc(-n2c(O)c(C=Nc3ccc(N(CC)CC)cc3)c(=O)[nH]c2=O)cc1	-4	13	11	-6	0	-19
COc1cccc(C(=O)C2CCCN(Cc3cccc(C)n3)C2)c1 (configuration not stated)	-30	27*	-12	-3	0	7
O=C(c1ccc2c(c1)OCO2)C1CCCN(CC2CCCCC2)C1 (configuration not stated)	-37	42*	-15	4	4	-9
COc1cccc(-n2c(/C=C/c3ccc(O)c(O)c3)nc3ccccc3c2=O)c1	-11	17	-3	-18	2	25*
SMILES	CHRM1 PAM	CHRM1 antagonist	M1 ag	CHO-K1 Ca PAM	CHO-K1 Ca ag	CHO-K1 Ca antag
CCOC(=O)/C(CCCN(CC)CC)=N\O	-19	78*	-5	-6	1	8
C#CCOC(=O)C1=CCCN(C)C1	-14	83	106*	17	1	-12
O=c1[nH]c(=O)n(Cc2ccccc2)c(O)c1/C=N/NCCO	5	-1	0	-21	0	8
COc1c(C)cc(C(=O)C2CCCN(Cc3cccc(C)n3)C2)cc1C (configuration not stated)	-30	33*	-12	20	1	-8
Cc1cccc(CN2CCCC(C(=O)c3ccc4c(c3)OCO4)C2)n1 (configuration not stated)	-32	33*	-13	-7	0	4
NS(=O)(=O)c1nc[nH]c1[N+](=O)[O-]	12	-10	-2	11	1	-13
Cc1cccc(CN2CCCC(C(=O)c3cccc(OC(C)C)c3)C2)n1 (configuration not stated)	-30	17	-12	9	2	-8
CN1CC(C(=O)c2cccs2)C(c2ccc(Cl)cc2)C1 (configuration not stated)	-5	-1	-7	13	21*	7
O=C(c1ccc2c(c1)OCO2)C1CCCN(Cc2c(F)cccc2Cl)C1 (configuration not stated)	-23	92*	-5	9	0	-12
COc1cccc(C(=O)C2CCCN(Cc3ccc(F)cc3)C2)c1 (configuration not stated)	-21	21	-10	5	0	-9
O=C(CCC(=O)N1CC2C[C@@H](C1)Cn1c2cccc1=O)NCCc1ccccc1F	11	-19	-3	11	1	-10
CN(C)CC1CSCCC1(O)c1ccccc1Cl (configuration not stated)	-4	9	-5	-4	0	9
O=C(O)C1CN2CCC1CC2 (configuration not stated)	-6	4	25*	7	0	0
COc1ccc2cc(C(=O)C3CCCN(C4CCOCC4)C3)ccc2c1 (configuration not stated)	-8	4	-7	10	2	-12

Bioassay records: PubChem, The Scripps Research Institute Molecular Screening Center
